Data published in PubChem BioAssay (NCI).
Compounds without any hit were thinned out: in the full panel of roughly 79,000, 15% have a hit. Values without a mark were called inactive. The source made the active and inactive calls. No stated cut-off is given here; in the data, active means growth inhibition above about 70%; inactive means the rest.

Assay: NCI Yeast Anticancer Drug Screen. Data for the rad50 strain (AID 155);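 further: 0% = growth of vehicle-only cultures of the same strain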
Details: S. cerevisiae rad50 strain growth inhibition; at 5.0 µM (retest, dose inferred, filed as 0.5); stronger effect = higher value
Outline: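 Growth of the mutant yeast was measured after compound exposure and referenced to vehicle-treated cultures.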

Compound	growth inhibition
CSC(=S)N/N=C(\C)c1nccnc1C	5%
CC(=O)Oc1cc2c(cc1OC(C)=O)OCC(c1ccccc1)C2 (centres undefined)	2%
O=Cc1ccc(O)c2ccccc12	-3%
CC(=O)N(C1=C(Cl)C(=O)c2ccccc2C1=O)c1ccc(Cl)cc1	98% (active)
Cn1c2c(c3ccccc31)CCN1C[C@@H]3CCCC[C@H]3C[C@@H]21	0%
CCOc1ncc(Cl)c(OCC)n1	3%
C=C1C(=O)OC2C1CC1OC2C(C)CCC/C(C)=C\CCC1(C)O (centres undefined)	2%
CCCCN(CCCC)CCC(O)(c1ccc(OC)c2ccccc12)C(O)(CCN(CCCC)CCCC)c1ccc(OC)c2ccccc12 (centres undefined)	43%
CS/C(N)=N/NC(=O)CCC(=O)Nc1cc(Cl)c(Cl)cc1Cl	3%
COc1ccc(OC)c(N=Nc2c(C)[nH]n(C(N)=S)c2=O)c1	-6%
O=C(CC(=O)c1ccccc1)CC1(O)CCCCC1	22%
Nc1ccc2ccccc2c1Cc1c(O)ccc2ccccc12	9%
CC[n+]1c(/C=C/c2cc(C(=O)OC)n3c2sc2ccccc23)sc2ccccc21	43%
O=CNc1ccc2c(c1)Cc1cc(NC=O)ccc1-2	-4%
O=C1CC(c2ccccc2)C(=O)N2C(=O)CC(c3ccccc3)C(=O)N12 (centres undefined)	1%
CN1CCN(CCOC(=O)N2c3ccccc3Sc3ccccc32)CC1	1%
COc1nc(Nc2ccc(/C=C/c3ccc(Nc4nc(OC)nc(N(CCO)CCO)n4)cc3S(=O)(=O)O)c(S(=O)(=O)O)c2)nc(N(CCO)CCO)n1	-4%
NNC(=O)NN=C(c1ccccc1)c1ccccc1	0%
CCOC(=O)C(Br)C(Br)c1cccc([N+](=O)[O-])c1 (centres undefined)	97% (active)
CCCCCCC(O)C(CO)CCCCC (centres undefined)	0%
Oc1c(Br)c(Br)c(O)c(Br)c1Br	12%
CC(=O)n1nc2c(c1CC(C)C)C(=O)C(Nc1ccccc1)=CC2=O	1%
CC(C)(CCBr)[N+](=O)[O-]	-151%
Nc1ccccc1SCc1csc(-c2ccc(Cl)cc2)n1	-4%

Same assay, conditions: S. cerevisiae rad50 strain growth inhibition; at 50.0 µM (retest, dose inferred, filed as 5.0); stronger effect = higher value

Compound	growth inhibition
Cc1ccc2c(c1)CC1(C2)Cc2ccc(C)cc2C1=O (centres undefined)	73% (active)
NC1=CC(=O)c2ccccc2C1=O	84% (active)
CCCCC(CC(=O)O)c1ccc(Cl)cc1 (centres undefined)	-7%
OCCOCCO[P+]1(OCCOCCO)n2c3ccc2C(c2ccccc2)=C2C=CC(=N2)C(c2ccccc2)=c2ccc(n21)=C(c1ccccc1)C1=NC(=C3c2ccccc2)C=C1	98% (active)
Clc1ccc2[nH]c(-c3ccccc3)c(-c3ccccn3)c2c1	94% (active)
COc1cc(NS(C)(=O)=O)ccc1Nc1c2ccccc2nc2ccccc12	85% (active)
COC1/C=C/OC2(C)Oc3c(C)c(O)c4c(c3C2=O)C(=O)C=C(NC(=O)/C(C)=C\C=C\C(C)C(OC=O)C(C)C(O)C(C)C(OC(C)=O)C1C)C4=O (centres undefined)	-4%
COc1ccc(CN(C)c2c(C)ccc3ccccc23)cc1	85% (active)
CCOC(=O)c1c(-c2ccccc2)csc1NC(=O)CBr	98% (active)
Nc1nc2nc(I)[nH]c2c(=O)[nH]1	-4%
CC(CN(CC(=O)O)CC(=O)O)N(CC(=O)O)CC(=O)O.[Cl][Pd][Cl] (centres undefined)	89% (active)
COC(=O)c1nc(=S)[nH]c(C(=O)OC)c1C(=O)c1ccc2ccccc2c1	96% (active)
O=C(Nc1ccccc1)OCCc1ccc(Br)cc1	-9%
O=C(CCN1CCCCC1)/C(=C\c1ccc(Cl)cc1)c1ccccc1	95% (active)
FC(F)(F)c1nc(S)cc(=S)[nH]1	13%
CCCCC(=O)N/N=C/c1ccc([N+](=O)[O-])s1	93% (active)
CSC(=S)N/N=C(\C)c1nccnc1C	98% (active)
CC(=O)Oc1cc2c(cc1OC(C)=O)OCC(c1ccccc1)C2 (centres undefined)	45%
O=Cc1ccc(O)c2ccccc12	66%
CC(=O)N(C1=C(Cl)C(=O)c2ccccc2C1=O)c1ccc(Cl)cc1	99% (active)

Compound	growth inhibition
Cn1c2c(c3ccccc31)CCN1C[C@@H]3CCCC[C@H]3C[C@@H]21	55%
CCOc1ncc(Cl)c(OCC)n1	-5%
C=C1C(=O)OC2C1CC1OC2C(C)CCC/C(C)=C\CCC1(C)O (centres undefined)	8%
CCCCN(CCCC)CCC(O)(c1ccc(OC)c2ccccc12)C(O)(CCN(CCCC)CCCC)c1ccc(OC)c2ccccc12 (centres undefined)	99% (active)
CS/C(N)=N/NC(=O)CCC(=O)Nc1cc(Cl)c(Cl)cc1Cl	16%
COc1ccc(OC)c(N=Nc2c(C)[nH]n(C(N)=S)c2=O)c1	47%
O=C(CC(=O)c1ccccc1)CC1(O)CCCCC1	42%
Nc1ccc2ccccc2c1Cc1c(O)ccc2ccccc12	96% (active)
CC[n+]1c(/C=C/c2cc(C(=O)OC)n3c2sc2ccccc23)sc2ccccc21	99% (active)
O=CNc1ccc2c(c1)Cc1cc(NC=O)ccc1-2	81% (active)
O=C1CC(c2ccccc2)C(=O)N2C(=O)CC(c3ccccc3)C(=O)N12 (centres undefined)	28%
CN1CCN(CCOC(=O)N2c3ccccc3Sc3ccccc32)CC1	1%
COc1nc(Nc2ccc(/C=C/c3ccc(Nc4nc(OC)nc(N(CCO)CCO)n4)cc3S(=O)(=O)O)c(S(=O)(=O)O)c2)nc(N(CCO)CCO)n1	53%
NNC(=O)NN=C(c1ccccc1)c1ccccc1	16%
CCOC(=O)C(Br)C(Br)c1cccc([N+](=O)[O-])c1 (centres undefined)	99% (active)
CCCCCCC(O)C(CO)CCCCC (centres undefined)	97% (active)
Oc1c(Br)c(Br)c(O)c(Br)c1Br	50%
CC(=O)n1nc2c(c1CC(C)C)C(=O)C(Nc1ccccc1)=CC2=O	100% (active)
CC(C)(CCBr)[N+](=O)[O-]	-161%
Nc1ccccc1SCc1csc(-c2ccc(Cl)cc2)n1	98% (active)
